Results on six molecules are retold here after PubChem BioAssay.

Structures are written as SMILES. The source made the active and inactive calls. Unless noted, no rule for the calls is given here.

A short description of assay [1]: resazurin metabolic signal in HepG2 cells – cell-based, resazurin fluorescence, 24 h, PK04 Diversity Set, profiling panel (AID 1172). As to conditions: HepG2 viability, higher = more signal.
Assay [2] in a line: budding yeast growth changes without added modifier – OD600, strain BY4716, 24 h, basal condition, primary screen (AID 1173). As to conditions: S. cerevisiae BY4716 growth, OD600, 24 h; higher = more signal, called active from +8 up or from −8 down.
The nature of assay [3]: viability profiling in MM1S myeloma cells – cell-based, resazurin fluorescence, basal, 24 h, PK04 Diversity Set, profiling panel (AID 1174).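 Also: MM1S multiple myeloma cell line.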 As to conditions: higher = more signal, called active from +8 up or from −8 down. (In general: Alamar Blue is a resazurin reagent that responds to reducing activity.)
The target in assay [4] is Dihydroorotate dehydrogenase (quinone), mitochondrial (Plasmodium falciparum (isolate 3D7)) (UniProt Q08210). Put plainly: inhibition of P. falciparum DHODH – biochemical, C-terminal His tag, absorbance 600 nm, primary screen (AID 1175).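 Also: recombinant parasite enzyme with a five histidine tag at its C terminus.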 As to conditions: PfDHODH enzyme, DCIP absorbance 600 nm; higher = more signal, called active from +8 up or from −8 down.
Assay [5] in a line: inhibition of PAO1 biofilm formation – strain PAO1, LB-PBS medium, absorbance 600 nm, primary screen (AID 1176). Conditions: P. aeruginosa PAO1 growth/biofilm, A600, 12 h; higher = more signal.
The nature of assay [6]: growth modulation of vineyard yeast isolate – strain RM11-1a, OD600, basal, 24 h, primary screen (AID 1177).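 Also: cultures grown under basal conditions with no added stressor.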 As to conditions: S. cerevisiae RM11-1a growth, OD600, 24 h; higher = more signal, called active from +8 up or from −8 down.
A short description of assay [7]: growth of efflux-deficient E. coli DRC39 – strain DRC39, OD650, 24 h, E. coli filamentation inducers, primary screen (AID 1178).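 Also: growth measured as culture turbidity by optical density at 650 nm.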 Conditions: E. coli DRC39 acrAB, higher = more signal, called active from +8 up or from −8 down.
Assay [8] is described as follows: growth of efflux-deficient E. coli DRC39 – strain DRC39, OD650, 48 h, E. coli filamentation inducers, primary screen (AID 1179).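 Also: screen aims at cell division blockers that make cells filament.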 Conditions: E. coli DRC39 delta-acrAB growth, higher = more signal, called active from +8 up or from −8 down.
Assay [9] in a line: viability profiling in RPMI8226 myeloma cells – cell-based, resazurin fluorescence, basal, 24 h, PK04 Diversity Set, profiling panel (AID 1180).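 Also: RPMI8826 multiple myeloma cell line at 5000 cells per well.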 Conditions: higher = more signal.
Assay [10] addresses E3 ubiquitin-protein ligase XIAP (Homo sapiens) (UniProt P98170). Put plainly: small molecules binding XIAP protein – biophysical, small-molecule microarray, fluorescence 635 nm, primary screen (AID 1181).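 Also: score merges 667 nm emission and signal to noise over triplicate slides.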 Conditions: higher = more signal.
Assay [11] deals with XIP peptide (Xip251-270) binding. Briefly: XIP fragment 251-270 binding compounds – biochemical, small-molecule microarray, fluorescence 635/667 nm, 0.1 µg/mL protein, primary screen (AID 1182). Conditions: fluorescent protein binding, 635 nm, higher = more signal, called active from +8 up or from −8 down.
Another assay concerns XIP peptide (Xip251-270). Put plainly: compounds binding XIP fragment 251-270 – biochemical, small-molecule microarray, fluorescence 635/667 nm, 0.5 µg/mL protein, primary screen (AID 1183). As to conditions: fluorescence 635 nm, higher = more signal.
A short description of assay [12]: blood-stage malaria parasite viability loss – strain 3D7, DAPI fluorescence, 100 nL, primary screen (AID 1184).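 Also: parasites grown inside human red blood cells in medium with human serum.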 As to conditions: P. falciparum 3D7 growth, 3 d, higher = more signal.
The target in assay [13] is Homeobox protein Hox-A13 (Mus musculus) (UniProt Q62424). Put plainly: disruptors of Hoxa13 oligonucleotide interaction – biochemical, fluorescence polarization, labeled oligonucleotide, primary screen (AID 1185). As to conditions: Hoxa13:DNA binding, 15 min, higher = more signal, called active from +8 up or from −8 down. For orientation: In fluorescence polarisation assays a small probe gives low polarisation when free and higher when bound to something large.

Assay [14] in a line: blockers of DNA damage checkpoint Chk1 activation – imaging, HeLa, hydroxyurea, phospho-Chk1 antibody, percent positive cells, primary screen (AID 1186). As to conditions: hydroxyurea-induced phospho-Chk1 immunofluorescence imaging, higher = more signal.
Assay [15] is described as follows: blockers of DNA damage checkpoint Chk1 activation – imaging, HeLa, hydroxyurea, phospho-Chk1 nuclear intensity, primary screen (AID 1187). Conditions: hydroxyurea-induced phospho-Chk1 immunofluorescence imaging, higher = more signal.

Homeobox protein Hox-A13 (Mus musculus), sequence (Q62424 whole entry, looked up): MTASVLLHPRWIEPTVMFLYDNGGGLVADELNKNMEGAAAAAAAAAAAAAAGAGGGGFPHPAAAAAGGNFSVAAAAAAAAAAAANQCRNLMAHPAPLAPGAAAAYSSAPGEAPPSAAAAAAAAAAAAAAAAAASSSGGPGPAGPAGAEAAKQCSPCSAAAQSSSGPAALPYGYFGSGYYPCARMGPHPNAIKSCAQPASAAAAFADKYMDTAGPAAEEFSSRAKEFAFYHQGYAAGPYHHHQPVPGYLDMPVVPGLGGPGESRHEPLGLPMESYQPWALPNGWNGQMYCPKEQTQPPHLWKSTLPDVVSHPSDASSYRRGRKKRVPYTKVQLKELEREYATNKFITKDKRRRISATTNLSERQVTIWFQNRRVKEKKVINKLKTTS
Dihydroorotate dehydrogenase (quinone), mitochondrial (Plasmodium falciparum (isolate 3D7)), sequence (Q08210 whole entry, looked up): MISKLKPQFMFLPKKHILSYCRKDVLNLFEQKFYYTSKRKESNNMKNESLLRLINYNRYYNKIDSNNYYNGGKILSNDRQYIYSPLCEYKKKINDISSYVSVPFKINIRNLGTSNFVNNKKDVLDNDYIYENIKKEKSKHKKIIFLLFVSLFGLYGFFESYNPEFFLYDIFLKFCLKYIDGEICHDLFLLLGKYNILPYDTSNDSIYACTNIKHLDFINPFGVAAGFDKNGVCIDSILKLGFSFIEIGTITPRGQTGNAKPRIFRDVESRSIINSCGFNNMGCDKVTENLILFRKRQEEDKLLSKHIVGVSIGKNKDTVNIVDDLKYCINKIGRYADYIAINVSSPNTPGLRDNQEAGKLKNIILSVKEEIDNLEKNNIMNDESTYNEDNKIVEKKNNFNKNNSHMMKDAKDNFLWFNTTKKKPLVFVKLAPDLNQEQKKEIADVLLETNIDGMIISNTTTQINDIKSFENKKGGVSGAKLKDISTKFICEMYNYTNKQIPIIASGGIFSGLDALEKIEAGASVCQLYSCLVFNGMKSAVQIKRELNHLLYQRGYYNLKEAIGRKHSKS
E3 ubiquitin-protein ligase XIAP (Homo sapiens), sequence (P98170 whole entry, looked up, the tested form may be a part): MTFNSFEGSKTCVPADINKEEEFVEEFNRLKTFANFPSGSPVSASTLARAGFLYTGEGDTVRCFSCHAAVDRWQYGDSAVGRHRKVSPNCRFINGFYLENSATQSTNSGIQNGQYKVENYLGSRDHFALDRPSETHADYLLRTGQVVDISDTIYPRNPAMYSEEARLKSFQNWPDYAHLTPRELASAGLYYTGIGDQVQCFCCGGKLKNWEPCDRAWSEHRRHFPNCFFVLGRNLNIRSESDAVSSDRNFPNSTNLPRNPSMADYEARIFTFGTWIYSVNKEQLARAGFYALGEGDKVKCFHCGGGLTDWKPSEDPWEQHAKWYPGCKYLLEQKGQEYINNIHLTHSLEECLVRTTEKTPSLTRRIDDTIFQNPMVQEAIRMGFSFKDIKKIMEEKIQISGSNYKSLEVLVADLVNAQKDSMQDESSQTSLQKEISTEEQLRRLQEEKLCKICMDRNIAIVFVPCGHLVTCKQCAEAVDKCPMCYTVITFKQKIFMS

Turning to `C=C[C@H](COC(C)=O)NS(=O)(=O)c1ccc(Br)cc1`, the z-score in [1] was 0.266; in assay [2] it was -1.05 (inactive); in [3], -0.05 (inactive); in assay [5], -0.18 (inactive); in [6], 0.579 (inactive); in assay [7], 0.165 (inactive). Moreover, the z-score in [8] was -0.0304 (inactive); in assay [9], -0.675; in assay [12] it was 0.463; in assay [13] it was -0.189 (inactive); in [14] it was -0.655 (inactive); in assay [15], -0.782 (inactive). In addition, the composite z-score in assay [4] is -1.08 (inactive); in assay [10], -0.0627; in [11], -0.111 (inactive); with XIP peptide (Xip251-270), 0.238.
On to `COC(=O)[C@H](Cc1ccccc1)N1CC(/C=C/C2CC2)=C[C@@H]1[C@@H](O)Cc1ccccc1`, for which the z-score is 1.09 in assay [1]; -2.65 (inactive) in assay [2]; -2.24 (inactive) in assay [3]; 0.294 (inactive) in assay [5]; 0.385 (inactive) in assay [6]; 0.461 (inactive) in [7]. Besides, the z-score was 0.658 (inactive) in assay [8]; -0.277 in assay [9]; -0.547 in [12]; -5.53 (inactive) in [13]; -0.613 (inactive) in [14]; -0.713 (inactive) in assay [15]. The composite z-score is 0.114 (inactive) in assay [4], -0.0414 in [10], 0.971 (inactive) in [11] and 0.639 in the assay with XIP peptide (Xip251-270).
Take `COc1cc(CO)cc(I)c1O[C@H]1C=C(C(=O)NCCO)C[C@@H](NCc2ccccc2F)[C@@H]1O`: the z-score in assay [1] is -0.0271; in [2], -2.31 (inactive); in assay [3], -0.233 (inactive); in [5], -0.365 (inactive); in assay [6], 1.09 (inactive); in assay [7], 0.491 (inactive). Besides, the z-score is 0.41 (inactive) in assay [8]; 0.559 in assay [9]; -2.98 in assay [12]; -7.62 (inactive) in [13]; -0.24 (inactive) in assay [14]; 0.959 (inactive) in assay [15]. The composite z-score in assay [4] was 1.28 (inactive); in [10], 0.0669; in [11], -0.346 (inactive); in the assay on XIP peptide (Xip251-270), 0.481.
For the molecule `COCCOC(=O)N1C(=O)[C@@]2(c3cc(C#CC4(O)CCCCCC4)ccc31)[C@H](C(=O)N1CCCCCCC1)[C@H]1C(=O)O[C@H](c3ccccc3)[C@H](c3ccccc3)N1[C@@H]2c1ccc(OCCO)cc1`, the z-score is 0.304 in assay [1]; 0.397 (inactive) in assay [2]; 0.67 (inactive) in [3]; 2.03 (inactive) in assay [5]; 1.51 (inactive) in assay [6]; -0.151 (inactive) in assay [7]. Moreover, the z-score is 0.201 (inactive) in assay [8]; 0.918 in assay [9]; -2.3 in [12]; -15.8 (active) in [13]; 0.331 (inactive) in [14]; 0.805 (inactive) in [15]. Also, the composite z-score in assay [4] was -2.1 (inactive); in assay [10] it was 0.293; in assay [11] it was 1.72 (inactive); in the assay with XIP peptide (Xip251-270) it was 0.838.
As to `C=C(C(=O)CC[C@H](OC(=O)c1cccnc1)c1ccc(CO)o1)C(C)C`, the z-score in assay [1] is -0.499; in [2], -1.02 (inactive); in [3], -0.323 (inactive); in assay [5], 0.354 (inactive); in assay [6], -0.811 (inactive); in assay [7], -0.645 (inactive). Further, the z-score in [8] is -0.631 (inactive); in [9], -0.74; in assay [12] it was 0.566; in assay [13], -5.25 (inactive); in [14], 0.286 (inactive); in [15], -0.0632 (inactive). Moreover, the composite z-score in assay [4] is -3.18 (inactive); in assay [10], -0.187; in [11], 1.43 (inactive); in the assay on XIP peptide (Xip251-270), 0.62.
Consider `CCOC(=O)C1=CC[C@@H](c2cc(Cl)ccc2Cl)N(S(=O)(=O)c2ccc(C)cc2)[C@H]1c1ccc(OC)cc1`, for which the z-score in assay [1] is 0.292; in [2], 2.05 (inactive); in assay [3] it was -1.34 (inactive); in assay [5], 0.0767 (inactive); in [6], 2.28 (inactive); in assay [7] it was -0.61 (inactive). In addition, the z-score is -1.03 (inactive) in assay [8]; -1.97 in [9]; -1.41 in assay [12]; -1.08 (inactive) in [13]; -0.256 (inactive) in [14]; -0.611 (inactive) in [15]. The composite z-score in assay [4] is 0.658 (inactive); in assay [10] it was 0.179; in [11], -0.244 (inactive); in the assay with XIP peptide (Xip251-270) it was -0.837.
